The text below walks through data of PubChem BioAssay.

Experiment [1] is described as follows: inhibitors of TNFa-induced NFkB p65 translocation, primary screen, imaging, HUVEC, MLSMR starter and 10KST1 sets (AID 438;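 active means inhibition above 20% together with a positive visual image hit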;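 further: compound added about 3h40 before a 20 min TNFalpha stimulation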;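 on inhibition: signal is the nuclear over cytoplasmic p65 intensity ratio per well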). Particulars: HUVEC TNFa-induced p65 nuclear translocation; cell count: measured here: nuclei count (cytotoxicity indicator), at 2.08 µM; inhibition: at 2 µM, stronger effect = higher value, 0% TNFa-plus-vehicle, 100% no-TNFa wells.
The nature of experiment [2]: reduction of polyQ htt aggregates in cells – imaging, exon1htt(103Q)mCFP cells, high-content imaging, primary screen (AID 483;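 active means visual image review flags a hit and inhibition of aggregation exceeds 20%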;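 further: compound exposure lasted 3 days before fixation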;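 on nuclei count: percent of the per-plate median nuclei count of sample wells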). Particulars: exon1htt(103Q)mCFP cell line, aggregate imaging, at 2 µM; inhibition of aggregation: stronger effect = higher value; nuclei count: measured here: cell count, toxicity.
Experiment [3] is described as follows: endothelial E-selectin expression blockers – imaging, HUVEC, immunofluorescence, MLSMR starter and 10KST1 sets, primary screen (AID 487;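 active means visually confirmed hit in the image check and inhibition above 20%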;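 on inhibition: signal is fraction of cell area covered by stained E-selectin grains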;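 on nuclei count: 100% = median nuclei count of all wells on the same plate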). Particulars: HUVEC TNFalpha-induced E-selectin immunofluorescence imaging, at 2 µM; inhibition: stronger effect = higher value; nuclei count: measured here: cell number, toxicity.
Experiment [4] deals with Voltage-gated potassium channel subunit beta-2 (Rattus norvegicus) (UniProt P62483). Description: inhibitors of rat Kvbeta2 reductase activity – biochemical, NADPH fluorescence, primary screen (AID 622;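 active means fluorescence slope higher than the sample average by over 3 SD, cut at about -0.22 in these data, passing the limit was not always enough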;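 further: slope of raw intensity against log time taken from 70 to 1610 s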). Particulars: recombinant KvBeta, 4-cyanobenzaldehyde reduction, at 10 µM, stronger effect = higher value.
Voltage-gated potassium channel subunit beta-2 (Rattus norvegicus), sequence (P62483 whole entry, looked up): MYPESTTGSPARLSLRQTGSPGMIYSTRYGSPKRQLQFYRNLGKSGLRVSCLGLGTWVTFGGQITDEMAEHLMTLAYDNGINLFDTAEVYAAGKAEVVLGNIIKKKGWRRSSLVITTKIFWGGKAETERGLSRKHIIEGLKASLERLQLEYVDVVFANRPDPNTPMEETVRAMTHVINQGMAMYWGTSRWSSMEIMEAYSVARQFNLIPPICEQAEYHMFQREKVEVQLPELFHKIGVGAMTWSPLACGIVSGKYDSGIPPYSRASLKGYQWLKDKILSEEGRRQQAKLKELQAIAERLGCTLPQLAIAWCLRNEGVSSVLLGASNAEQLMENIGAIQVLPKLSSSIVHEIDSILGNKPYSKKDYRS
For experiment [5] the target is unchanged. Briefly: enhancers of rat Kvbeta2 NADPH turnover – biochemical, NADPH fluorescence, primary screen (AID 623;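 active means NADPH fluorescence slope more negative than the mean of all samples by about 3 SD, 99.7% confidence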;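 further: fluorescence intensity change per second fitted from 20 to 320 s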). The note with it: Recombinant KvBeta, NADPH fluorescence decrease slope, 10 min; at 10 µM; stronger effect = lower value.
Experiment [6] deals with Alpha-2C adrenergic receptor (Homo sapiens) (UniProt P18825). Description: compounds altering alpha2C-coupled GIRK flux – cell-based, HEK293 alpha2C/GIRK1/2, thallium flux, primary screen (AID 624;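 active means fluorescence slope after compound addition differing from the mean of all screened samples at 99.7% confidence, in either direction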;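 further: slope of fluorescence ratio to pre-addition baseline per second over 15 to 24 s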). Particulars: thallium flux BTC fluorescence, at 10 µM, actives lie on both sides.
Alpha-2C adrenergic receptor (Homo sapiens), sequence (P18825 whole entry, looked up): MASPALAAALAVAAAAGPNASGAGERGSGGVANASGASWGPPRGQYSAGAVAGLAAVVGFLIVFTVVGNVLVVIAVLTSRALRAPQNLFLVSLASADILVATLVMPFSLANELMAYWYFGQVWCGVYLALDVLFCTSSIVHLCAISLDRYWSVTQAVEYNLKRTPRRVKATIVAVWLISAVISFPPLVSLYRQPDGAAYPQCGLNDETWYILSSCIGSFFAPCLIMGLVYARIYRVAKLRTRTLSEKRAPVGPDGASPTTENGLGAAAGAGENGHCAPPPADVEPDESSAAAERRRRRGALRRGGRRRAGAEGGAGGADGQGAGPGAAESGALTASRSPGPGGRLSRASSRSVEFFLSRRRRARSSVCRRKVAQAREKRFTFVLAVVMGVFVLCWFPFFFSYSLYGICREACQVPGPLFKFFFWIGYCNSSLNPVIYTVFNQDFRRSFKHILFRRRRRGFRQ
Experiment [7] can be described thus: blockers of RIG-like receptor reporter activation – cell-based, Sendai virus stimulus, luciferase, 10K MLSCN set, TLR/RLR signaling modifier project, primary screen (AID 602276;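 active means inhibition at or above 50% at 10 µM; inactive means inhibition below 50%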;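 further: firefly luciferase from ISG56 promoter only with Renilla not read in this screen; 0% = Sendai virus plus DMSO and 100% = medium plus DMSO without virus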). The note with it: HEK293 RL24 IRF3 luciferase reporter, at 10 µM, stronger effect = higher value. In general terms: Reporter assays use an easily measured gene product as a stand-in for the process of interest.

Experiment [8] is described as follows: TLR3 IRF3 reporter activation blockers – cell-based, poly I:C stimulus, luciferase, 10K MLSCN set, primary screen (AID 602277). Particulars: HEK293-TLR3 RL24 IRF3 luciferase reporter, at 10 µM, stronger effect = higher value.

Active and inactive are the calls of the source.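 How the source made its calls, unless noted: active means inhibition of the reporter signal at or above 50%; inactive means inhibition below 50%.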

In general, inhibition refers to the relative decrease from the control value, in per cent.

Regarding `O=C(NCCC1=CCCCC1)C1CCN(C(=O)Nc2ccccc2)CC1`, the cell count in experiment [1] was determined as 206. Further, the inhibition is -6.2% (inactive) in experiment [1], 5.2% (inactive) in experiment [3], 2.99% (inactive) in experiment [7] and 21.5% (inactive) in experiment [8]. In addition, in experiment [2], the inhibition of aggregation was -13.3% (inactive). Moreover, the nuclei count in experiment [2] came to 92.3%; in experiment [3] it was 84.8%. Besides, in experiment [4], the fluorescence slope was -0.439 (inactive). Further, the NADPH fluorescence slope in experiment [5] is -5.1e-05 (inactive). Also, the slope in experiment [6] is 0.00392 (inactive).
`CC(C)N(C(=O)CSc1nnc(-c2cc3ccccc3cc2O)n1Cc1ccco1)C(C)C`: the cell count in experiment [1] came to 836. The inhibition in experiment [1] was 6.2% (inactive); in experiment [3], 4.9% (inactive); in experiment [7], -4.55% (inactive); in experiment [8], 7.55% (inactive). Besides, the inhibition of aggregation in experiment [2] was -6.1% (inactive). In addition, the nuclei count in experiment [2] turned out to be 107%; in experiment [3], 102%. In experiment [4], the fluorescence slope is -0.47 (inactive). For the same molecule, in experiment [5], the NADPH fluorescence slope is -2.4e-05 (inactive). In addition, in experiment [6], the slope is 0.00627 (inactive).
As for `O=C(c1ccco1)N1CCN(CC2CC3C=CC2C3)CC1` (centres undefined), the cell count in experiment [1] was 269. Also, the inhibition in experiment [1] is -10.4% (inactive); in experiment [3], -30.7% (inactive); in experiment [7], -7.24% (inactive); in experiment [8], -20% (inactive). Also, the inhibition of aggregation in experiment [2] is -30.9% (inactive). Further, the nuclei count came to 7.7% in experiment [2] and 106% in experiment [3]. The fluorescence slope in experiment [4] was -0.509 (inactive). In addition, the NADPH fluorescence slope in experiment [5] is 2.8e-05 (inactive). Besides, the slope in experiment [6] is 0.00614 (inactive).
On to `Cc1ccc(NC(=O)C2CCCN(S(=O)(=O)c3cnc[nH]3)C2)c(Br)c1` (centres undefined), for which the cell count in experiment [1] came to 601. The inhibition in experiment [1] was 10.1% (inactive); in experiment [3], 12.8% (inactive); in experiment [7] it was 3.4% (inactive); in experiment [8], -7.13% (inactive). For the same molecule, the inhibition of aggregation in experiment [2] was -33.6% (inactive). Also, the results for the nuclei count in experiment [2] and in experiment [3] were 82.3% and 108%, respectively. In addition, the fluorescence slope in experiment [4] is -0.543 (inactive). Also, the NADPH fluorescence slope in experiment [5] is -6.4e-05 (inactive). The slope in experiment [6] was 0.00566 (inactive).
In the case of `CCS(=O)(=O)N1CCCC(c2nc(-c3cccc(OC)c3)no2)C1` (centres undefined), the cell count in experiment [1] is 730. For the same molecule, the inhibition in experiment [1] is -52% (inactive); in experiment [3], -66.1% (inactive); in experiment [7], -28.7% (inactive); in experiment [8], -59.2% (inactive). Also, the inhibition of aggregation in experiment [2] is -9.9% (inactive). The nuclei count in experiment [2] was determined as 92.1%; in experiment [3], 104%. The fluorescence slope in experiment [4] was -0.535 (inactive). For the same molecule, the NADPH fluorescence slope in experiment [5] was 1.2e-05 (inactive). Further, the slope in experiment [6] was 0.00638 (inactive).
`CCCCc1nccn1CCn1ccnc1CCCC`: the cell count in experiment [1] is 514. Moreover, the inhibition in experiment [1] was -5% (inactive); in experiment [3], -75% (inactive); in experiment [7], 26.7% (inactive); in experiment [8], 25.7% (inactive). The inhibition of aggregation in experiment [2] was 53.1% (active). The figures for the nuclei count in experiment [2] and in experiment [3] were 75% and 108%, respectively. The fluorescence slope in experiment [4] is -0.489 (inactive). In experiment [5], the NADPH fluorescence slope is 1.9e-05 (inactive). In experiment [6], the slope is 0.00472 (inactive).
In the case of `COc1ccccc1-c1nc2n(n1)C(c1cccs1)C(C(=O)Nc1cccnc1)=C(C)N2` (centres undefined), the cell count in experiment [1] is 446. Further, the inhibition in experiment [1] was 16.2% (inactive); in experiment [3], 7.4% (inactive); in experiment [7], -11.5% (inactive); in experiment [8], -7.18% (inactive). The inhibition of aggregation in experiment [2] is -15.2% (inactive). The results for the nuclei count in experiment [2] and in experiment [3] were 57.9% and 98.9%, respectively. The fluorescence slope in experiment [4] is -0.587 (inactive). Further, the NADPH fluorescence slope in experiment [5] was -3.8e-05 (inactive). Also, in experiment [6], the slope was 0.00515 (inactive).
Turning to `COc1ccccc1CNC(=O)N[C@@H](Cc1ccccc1)C(=O)O`, the cell count in experiment [1] turned out to be 602. Besides, the inhibition was 0.9% (inactive) in experiment [1], 31.9% (inactive) in experiment [3], 12.8% (inactive) in experiment [7] and 22.6% (inactive) in experiment [8]. The inhibition of aggregation in experiment [2] is -15.9% (inactive). The nuclei count in experiment [2] was 107%; in experiment [3], 99.5%. Also, the fluorescence slope in experiment [4] is -0.6 (inactive). For the same molecule, the NADPH fluorescence slope in experiment [5] was -5.1e-05 (inactive). In addition, the slope in experiment [6] is 0.00621 (inactive).
`CC1/C(=N/O)C(CN(C)C)C2CC1C2(C)C` (centres undefined): in experiment [1], the cell count stood at 347. The inhibition in experiment [1] is -2.5% (inactive); in experiment [3], 13.2% (inactive); in experiment [7], 3% (inactive); in experiment [8], 11.5% (inactive). Moreover, the inhibition of aggregation in experiment [2] was 7.8% (inactive). For the same molecule, the nuclei count was 30.1% in experiment [2] and 101% in experiment [3]. In experiment [4], the fluorescence slope is -0.592 (inactive). For the same molecule, in experiment [5], the NADPH fluorescence slope is 1.8e-05 (inactive). Moreover, the slope in experiment [6] is 0.0062 (inactive).
